# In PubChem BioAssay (NCATS):
# Several values for one entry are separate records, joined by “and”; a condition that tells them apart may be missing. Equal entries are not always repeated. Records with an inconclusive call do not appear. Entries that show only a call come without a potency. Activity calls are given as the source filed them. Unless noted, calls come from the whole dose curve; as a rule, active = well fitted curve in the direction sought with a large enough effect; inconclusive = small, poorly fitted or top-dose-only effect, or another doubt; inactive = no such curve, though single readings can be large; an effect the other way counts as inactive or inconclusive. Peptide text beside a SMILES is read from it.
# Key:
# [1] = target: Alpha-galactosidase A (Homo sapiens) (UniProt P06280); assay: Counterscreen for Glucocerebrosidase Inhibitors: qHTS Assay for Human alpha-Galactosidase at pH 4.5 (AID 992)
# Alpha-galactosidase A (Homo sapiens), sequence (P06280 whole entry, looked up): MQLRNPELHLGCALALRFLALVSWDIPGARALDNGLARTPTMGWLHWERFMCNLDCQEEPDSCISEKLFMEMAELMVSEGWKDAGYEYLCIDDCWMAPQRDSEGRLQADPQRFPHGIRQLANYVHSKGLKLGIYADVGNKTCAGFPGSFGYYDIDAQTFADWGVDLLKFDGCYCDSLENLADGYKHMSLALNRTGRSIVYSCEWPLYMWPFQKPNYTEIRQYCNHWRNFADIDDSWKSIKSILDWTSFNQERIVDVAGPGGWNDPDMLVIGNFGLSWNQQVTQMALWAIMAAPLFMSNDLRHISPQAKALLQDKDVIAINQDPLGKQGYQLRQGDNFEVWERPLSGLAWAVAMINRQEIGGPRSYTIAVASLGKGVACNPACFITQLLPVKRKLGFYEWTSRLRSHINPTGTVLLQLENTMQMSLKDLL
# How it was run: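 Steps: enzyme (2 nM final), then compound across 0.7 nM to 77 uM, then 80 uM fluorogenic galactopyranoside substrate; incubate 20 min at room temperature; quench at pH 10; measure fluorescence at 365/440 nm.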
# [2] = target: alpha-glucosidase (Oryza sativa, rice) (UniProt Q653V4); assay: Counterscreen for Glucocerebrosidase Inhibitors: qHTS Assay for Rice alpha-Glucosidase at pH 5.0 (AID 997)
# How it was run: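 Endpoint fluorogenic assay at pH 5.0: compounds (0.7 nM to 77 uM) titrated against 4 nM rice enzyme and 400 uM 4-MU-alpha-glucoside for 20 min at room temperature; NaOH/glycine stop, read ex 365/em 440 nm, Hill-fitted AC50.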
# [3] = Validation of Assay for Modulators of Lamin A Splicing (AID 1459; active = well fitted curve in the direction sought with a large enough effect in the signal ratio; the % refers to the signal ratio;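 note: cells exposed to compound for two days before reading; ratio rise marks activators and ratio drop marks inhibitors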)
# How it was run: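 Splicing correction read as GFP (500-530 nm) over DsRed2 (575-640 nm) object intensity after 48 h compound exposure of reporter HeLa S3 clones (600 cells/well, 2% FBS medium); ancitabine and cycloheximide titrations, 0.5% DMSO as vehicle.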
# [4] = target: DNA repair nuclease/redox regulator APEX1 (Homo sapiens) (UniProt P27695); assay: qHTS Validation Assay for Inhibitors of the Human Apurinic/apyrimidinic Endonuclease 1 (APE1) (AID 1705;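 note: TAMRA fluorescence gain over two minutes as APE1 cuts a quenched THF abasic duplex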)
# DNA repair nuclease/redox regulator APEX1 (Homo sapiens), sequence (P27695 whole entry, looked up): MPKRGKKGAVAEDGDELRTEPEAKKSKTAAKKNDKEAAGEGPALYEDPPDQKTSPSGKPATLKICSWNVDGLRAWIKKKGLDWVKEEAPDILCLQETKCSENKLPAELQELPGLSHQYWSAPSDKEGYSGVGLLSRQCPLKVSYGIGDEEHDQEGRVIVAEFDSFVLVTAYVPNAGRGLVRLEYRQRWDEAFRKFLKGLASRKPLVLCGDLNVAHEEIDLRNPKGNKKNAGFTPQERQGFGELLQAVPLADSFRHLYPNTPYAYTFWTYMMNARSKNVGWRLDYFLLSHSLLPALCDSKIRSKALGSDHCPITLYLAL
# Description: Assay Provider: David M. Wilson, III, National Institute on Aging, NIH
# Screening Center PI: Austin, C.P.
# Screening Center: NIH Chemical Genomics Center [NCGC]
# The apurinic/apyrimidinic endonuclease APE1 is the primary mammalian enzyme responsible for the removal of abasic (or AP) sites in DNA and functions centrally in the base excision DNA repair (BER) pathway. […] Thus, targeting APE1 could improve the efficacy of current treatment paradigms by promoting selective sensitization or protection of diseased and normal cells, respectively.
# Inhibition of APE1 activity was screened by utilizing double-stranded short substrate containing tetrahydrofuran (THF) abasic site labeled with rhodamine-type fluorophore (TAMRA) at the 5'-end and with non-fluorescent Black Hole Quencher-2 (BHQ-2) at the opposing 3'-end. An increase in the fluorescence intensity due to incision of the abasic site by APE1 was used to measure the enzyme activity.
# 1. […]
# Three uL of enzyme were dispensed to 1536-well Greiner black solid bottom plates. […] The plates were immediately transferred into ViewLux High-throughput CCD imager (Perkin-Elmer) in order to measure the reaction progress in kinetic mode (three reads every 60 seconds) using 525 nm excitation and 598 nm emission fluorescence protocol. The fluorescence intensity difference between the third and the first time points was used to compute reaction progress.
# [5] = Counterscreen for APE1 Inhibitors: Fluorescent Dye Displacement Validation Assay (AID 1707)
# How it was run: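 Reaction mixture of 250 nM Thiazole Orange and 50 nM double-stranded abasic-site DNA was dispensed, compounds were pin-transferred, and fluorescence was read at endpoint (480 nm ex, 540 nm em). Reduced fluorescence indicated dye displacement by DNA binding.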
# [6] = Cell Viability - LYMP2-024 (AID 988); note: nearly all actives have a fitted effect of over 60% in size; note: potency is the fitted concentration of half-maximal effect
# How it was run: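 Cytotoxicity was taken as a decrease in ATP (CellTiter-Glo luminescence) after 24 hr compound exposure at 37 C of LYMP2-024 lymphoblastoid cells, 2500 cells/well. Concentration-response data were fitted to the Hill equation to give AC50.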
# [7] = Cell Viability - LYMP2-026 (AID 989); note: nearly all actives have a fitted effect of over 50% in size; note: potency is the fitted concentration of half-maximal effect
# How it was run: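 Cytotoxicity read as ATP-dependent luminescence (CellTiter-Glo, 30 min room temperature) after 24 h compound treatment at 37 C. LYMP2-026 lymphoblastoid line seeded at 2500 cells/well; AC50 derived by standard Hill equation.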
# [8] = Cell Viability - LYMP1-002 - Assay at 24 hr (AID 993)
# How it was run: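 qHTS cytotoxicity at 24 h: CellTiter-Glo ATP luminescence in lymphoblastoid line LYMP1-002 incubated with compound at 37 °C. Concentration-response modeled with the Hill equation for AC50; tetraoctylammonium bromide served as positive control.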
# [9] = Cell Viability - LYMP1-002 - Assay at 40 hr (AID 994); note: nearly all actives have a fitted effect of over 60% in size; note: potency is the fitted concentration of half-maximal effect
# How it was run: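 Cytotoxicity was read as loss of cellular ATP (CellTiter-Glo luminescence) after 40 hr compound exposure at 37 C of 2500 LYMP1-002 lymphoblastoid cells per well. Concentration-response data were fitted with the standard Hill equation to give AC50.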
# [10] = qHTS Assay for Lipid Storage Modulators (AID 1519; calls by dose curve); details: Drosophila S3 cells, BODIPY lipid droplet/cell ratio, laser cytometry, cells loaded with oleic acid
# How it was run: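 Cells seeded at 5,000 per well were treated with compounds over a concentration series and loaded with oleic acid (400 uM, as added). Lipid droplet fluorescence (488 nm excitation, 500-530 nm channel) was read by laser-scanning cytometry and normalized to 20 uM Triacsin C.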
# [11] = measured here: cell count channel max response
# [12] = measured here: lipid channel max response
smiles,measurement,setting,value
CC[N+](C)(C)Cc1ccccc1Br,outcome,[1],inactive
same,outcome,[2],inactive
same,outcome,[3],inactive
same,outcome,[4],inactive
same,outcome,[5],inactive
CN1Cc2c(N)cccc2C(c2ccccc2)C1 (stereo not given),outcome,[3],inactive
same,outcome,[4],inactive
O=S(=O)(O)O,Potency,[6],inactive
same,Potency,[7],inactive
same,outcome,[8],inactive
same,Potency,[9],inactive
Cc1cc(C(=O)NNCc2ccccc2)no1,"activity change, negative = inhibition",[10]; at 25.7 µM (top of the series),-1.95% (inactive)
same,max response,[10]; [11],-16.5%
same,max response,[10]; [12],-16.7%
CC(O)CO (stereo not given),Potency,[6],inactive
same,Potency,[7],inactive
same,outcome,[8],inactive
same,Potency,[9],inactive
CC(C)(C)NC(=O)[C@@H]1C[C@@H]2CCCC[C@@H]2CN1C[C@@H](O)[C@H](Cc1ccccc1)NC(=O)[C@H](CC(N)=O)NC(=O)c1ccc2ccccc2n1,Potency,[9],50.1 µM (active)
CCCCC/C=C\C/C=C\CCCCCCCC(=O)O,Potency,[6],inactive
same,Potency,[7],inactive
same,outcome,[8],inactive
same,Potency,[9],inactive
CCOC(C)=O,Potency,[6],inactive
same,Potency,[7],inactive
same,outcome,[8],inactive
same,Potency,[9],inactive
COc1ccc(CCNC[C@H](O)c2ccc(O)cc2)cc1OC,outcome,[1],inactive
same,outcome,[2],inactive
CN=C(NC#N)Nc1ccc(C2=NNC(=O)C[C@@H]2C)cc1,outcome,[1],inactive
same,outcome,[2],inactive
same,"activity change, negative = inhibition",[10]; at 57.5 µM (top of the series),-3.97% (inactive)
same,max response,[10]; [11],-17.4%
same,max response,[10]; [12],-20.4%
CC1=C2[C@@H]([C@H](C)CC[C@H]2/C=C(\C)C(=O)O)[C@H](O)C1,Potency,[6],inactive
same,Potency,[7],inactive
same,outcome,[8],inactive
same,Potency,[9],inactive
Cc1ccccc1,Potency,[6],inactive
same,Potency,[7],inactive
same,outcome,[8],inactive
same,Potency,[9],inactive
CCCCCCCC(=O)O,Potency,[6],inactive
same,Potency,[7],inactive
same,outcome,[8],inactive
same,Potency,[9],inactive
CCOc1ccc2c(c1)C(C)=CC(C)(C)N2,Potency,[7],inactive
same,outcome,[8],inactive
same,"activity change, negative = inhibition",[10]; at 25.7 µM (top of the series),-15.7% (inactive)
same,max response,[10]; [11],-17.3%
same,max response,[10]; [12],-29.2%
O=CCCCC=O,Potency,[6],12.6 µM (active)
same,Potency,[7],25.1 µM (active)
same,outcome,[8],inactive
same,Potency,[9],inactive
IC(I)I,Potency,[6],inactive
same,Potency,[7],inactive
same,outcome,[8],inactive
same,Potency,[9],inactive
O=C(O)CCC(=O)C(=O)O,Potency,[6],inactive
same,Potency,[7],inactive
same,outcome,[8],inactive
same,Potency,[9],inactive
CC1=C(/C=C/C(C)=C/C=C/C(C)=C/CO)C(C)(C)CCC1,Potency,[6],50.1 µM (active)
same,outcome,[8],inactive
CC(C)=O,Potency,[6],inactive
same,Potency,[7],inactive
same,outcome,[8],inactive
same,Potency,[9],inactive
CCCCCCCC/C=C\CCCCCCCC(=O)O,Potency,[6],inactive
same,Potency,[7],inactive
same,outcome,[8],inactive
same,Potency,[9],inactive
Nc1c(Br)cc(Br)cc1CNC1CCC(O)CC1 (stereo not given),"activity change, negative = inhibition",[10]; at 25.7 µM (top of the series),-1.33% (inactive)
same,"activity change, negative = inhibition",[10]; at 57.5 µM (top of the series),7.29% (inactive)
same,max response,[10]; [11],-4.61% and 6.29%
same,max response,[10]; [12],-3.94% and 15.7%
Nc1ccn([C@H]2CS[C@@H](CO)O2)c(=O)n1,Potency,[6],inactive
same,Potency,[7],inactive
same,outcome,[8],inactive
same,Potency,[9],inactive
CC(=O)N[C@@H](CC(=O)O)C(=O)N[C@@H](CCC(=O)O)C(=O)O (Ac-Asp-Glu-OH),"activity change, negative = inhibition",[10]; at 25.7 µM (top of the series),-3.36% (inactive)
same,"activity change, negative = inhibition",[10]; at 57.5 µM (top of the series),6.33% (inactive)
same,max response,[10]; [11],-8.34% and 14.1%
same,max response,[10]; [12],-7.7% and 26.3%
